From PubChem
This is a sample that favours compounds with a hit; in the whole collection about 3.8% have one here.
tim23-1 inh: growth inhibitors of tim23-1 mutant yeast | S. cerevisiae tim23-1 growth, BacTiter-Glo luminescence, 24 h | inhibition, % at 20 µM | actives 1.3% (n = 330,000);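 active = growth inhibition of the mutant yeast at or above 50%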;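 note: temperature-sensitive mutant grown at 25 °C; plate controls were DMSO-treated mutant yeast for no effect and medium wells lacking yeast for full effect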
tim10-1 inh: inhibits growth of tim10-1 mutant yeast. AID 463190. S. cerevisiae tim10-1 ts strain growth, BacTiter-Glo, 24 h. actives 2.2% (n = 330,000). inhibition, % at 20 µM;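 active = inhibition of at least 40%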;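 note: mutant grown at 25 °C; 0% = DMSO wells with yeast and 100% = wells holding no yeast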
Beta2AR agonist: activates human beta-2 adrenergic receptor causing internalization. Am2.2-beta2AR cells, FAP receptor internalization, flow cytometry. response, % (no concentration beside the values). actives 0.43% (n = 340,000);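 active = response above a set limit, near 3 SD of response in nonfluorescent compounds, cut at about 42% in these data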
Target sequence (P07550 whole entry, looked up): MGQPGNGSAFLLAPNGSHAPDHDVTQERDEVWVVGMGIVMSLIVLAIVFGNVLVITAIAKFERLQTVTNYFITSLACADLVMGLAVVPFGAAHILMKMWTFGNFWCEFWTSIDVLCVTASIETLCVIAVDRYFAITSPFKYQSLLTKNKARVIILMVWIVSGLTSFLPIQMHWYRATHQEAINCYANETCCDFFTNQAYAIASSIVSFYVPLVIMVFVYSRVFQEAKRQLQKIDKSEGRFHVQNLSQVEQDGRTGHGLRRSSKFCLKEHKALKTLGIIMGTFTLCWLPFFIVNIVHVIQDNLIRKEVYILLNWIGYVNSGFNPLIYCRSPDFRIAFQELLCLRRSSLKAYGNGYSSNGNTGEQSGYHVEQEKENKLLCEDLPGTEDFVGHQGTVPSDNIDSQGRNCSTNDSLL
TIM10 inh: growth inhibitors of TIM10 yeast strain. S. cerevisiae TIM10 strain growth, BacTiter-Glo luminescence, 24 h. inhibition, % at 10 µM. actives 1.4% (n = 330,000);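 active = inhibition of 40% or more at the single tested concentration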;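 note: wild-type TIM10 isogenic control strain grown at permissive 25 °C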
PfHsp90 set2: growth inhibition of yeast expressing Plasmodium Hsp90 | S. cerevisiae expressing PfHsp90, BacTiter-Glo ATP, 48 h; yeast lacking PDR1 and PDR3 efflux regulators | inhibition, % at 9.4 µM | actives 0.32% (n = 310,000) | AID 504621;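 active = every replicate shows inhibition above about 80%, whatever the replicate mean, limit read from the data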;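 note: 0% = DMSO neutral controls and 100% = 20 µM radicicol positive controls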
tim10-1 confirm: confirmation of tim10-1 mutant yeast growth inhibitors. AID 463213. S. cerevisiae tim10-1 ts strain growth, BacTiter-Glo, 24 h. inhibition, % at 20 µM. shares compounds with tim10-1 inh. actives 56% (n = 7,400);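 active = inhibition of yeast growth at or above a set limit in either of two repeat tests at 20 µM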;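 note: tim10-1 mutant grown at permissive 25 °C to find synthetic lethal compounds; 0% = DMSO yeast wells and 100% = medium wells without yeast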
* marks the source's active call; other numbers are inactive results; nt = not tested or not shown.

SMILES | tim23-1 inh | tim10-1 inh | Beta2AR agonist | TIM10 inh | PfHsp90 set2 | tim10-1 confirm
Cc1cccc(N2CCN(C(=O)c3ccc4nc[nH]c4c3)CC2)c1C | 36 | 35 | -5 | 35 | -30 | nt
COc1ccc(-c2cc(C(F)F)n3ncc(C(=O)N4CCc5ccccc54)c3n2)cc1 | -6 | 14 | 0 | -3 | 21 | nt
O=[N+]([O-])c1cc(CN2CCN(c3cccc(C(F)(F)F)c3)CC2)c2cccnc2c1O | 42 | 48* | -5 | 20 | 99* | 9
COc1ccc(Nc2nc(S(=O)(=O)c3ccc(C)cc3)c(Cl)s2)cc1 | 30 | 42* | 6 | 17 | -19 | 30
CCCn1nnc(NC(=O)c2cccc(OCc3ccccc3)c2)n1 | 32 | 44* | -3 | 29 | -18 | 36*
CCn1ccnc1CN(C)Cc1cn(-c2cc(C)ccc2C)nc1-c1ccccc1 | 31 | 42* | -23 | 27 | -10 | 17
c1ccc(-c2nnc(-c3ccccn3)nn2)nc1 | 37 | 23 | 5 | 26 | -7 | nt
NNC(=S)Nc1c(F)cc(F)cc1Br | 8 | 25 | -2 | 10 | 0 | nt
COc1ccc(Oc2nc(-c3ccncc3)nc3ccccc23)cc1 | 48 | 39 | 3 | 32 | -32 | nt
OCCn1c(C(F)(F)F)nc2ccccc21 | 12 | -6 | -3 | 10 | 19 | nt
Cc1[nH]n(-c2ccccc2)c(=O)c1C(c1ccccc1[N+](=O)[O-])C(C#N)C#N (stereo not given) | 43 | 44* | -4 | 31 | -10 | 33*
CCCOc1ccc(CNC(=S)Nc2ccccc2)cc1Cl | 36 | 43* | 2 | 23 | -34 | 23
C[C@H](CO)N1C[C@H](C)[C@@H](CN(C)S(=O)(=O)c2cccs2)Oc2ccc(NS(=O)(=O)c3ccccc3)cc2C1=O | 20 | 5 | 0 | 1 | 22 | nt
Cc1ccc(CNC(=O)c2nn(C)c(C)c2[N+](=O)[O-])cc1 | 11 | 2 | 0 | -4 | 34 | nt
COc1cccc(N2CCN(S(=O)(=O)c3ccc4c(c3)NC(=O)CS4)CC2)c1 | 1 | 2 | -7 | -2 | -25 | nt
O=C(NCC1CCCO1)c1cn(Cc2ccccc2Cl)nc1-c1ccccc1 (stereo not given) | 24 | 17 | -9 | 2 | 7 | nt
CC1Cc2ccccc2N1C(=O)COC(=O)c1c2c(nc3ccccc13)CCCCC2 (stereo not given) | 35 | 41* | 23 | 35 | 11 | 36*
Cc1ccc(C2C(C#N)=C(N)Oc3n[nH]c(-c4cccs4)c32)s1 (stereo not given) | 43 | 46* | 7 | 37 | -1 | 31
C(=C\c1nc2ccccc2[nH]1)/c1ccccc1 | 43 | 30 | -13 | 31 | 78* | nt
O=[N+]([O-])c1ccc(N=Nc2ccc(O)cc2O)cc1 | 42 | 59* | 10 | 26 | 17 | 44*
O=C(C1CCN(S(=O)(=O)c2cccc3nsnc23)CC1)N1CC=C(c2ccccc2)CC1 | 10 | 43* | 22 | 12 | 10 | 21
c1ccc2c(c1)ncn2CCOCCOCCn1cnc2ccccc21 | -6 | 2 | 0 | -3 | -11 | nt
CCCCCCCC/C=C\CCCCCCCC(=O)O | 2 | -4 | -3 | -22 | -25 | nt
CCC1CCCCN1C(=O)c1ccc([N+](=O)[O-])o1 (stereo not given) | 44 | 54* | 7 | 38 | 30 | 35*
O=C(CC1S/C(=N/N=C2CCCCCC2)NC1=O)Nc1ccc(Br)cc1F (stereo not given) | 35 | 44* | -4 | 17 | -8 | 21
SMILES | tim23-1 inh | tim10-1 inh | Beta2AR agonist | TIM10 inh | PfHsp90 set2 | tim10-1 confirm
CC(=C/c1ccccc1)/C=N/n1c(-c2ccncc2)n[nH]c1=S | 45 | 40* | -2 | 40 | 14 | 38*
Cc1nc([N+](=O)[O-])c(Br)n1CC(=O)c1ccc(Cl)cc1 | 31 | 43* | 25 | 39 | nt | 38*
N/C(=N\OC(=O)COc1ccc2ccccc2c1Br)c1ccccn1 | 31 | 43* | -12 | 36 | -27 | 55*
O=C(CSc1ccccn1)N1CCN(c2cccc(Cl)c2)CC1 | 18 | 43* | 2 | 14 | 14 | 17
CCOC(=O)C1=C(C)OC(N)=C(C#N)C1c1c(C)nn(-c2ccc(C)cc2)c1Cl (stereo not given) | 25 | 32 | nt | 18 | nt | nt
COc1cc2c(oc(=O)c3cc(C)cc(OC)c32)c2c(C3OC(C)C(O)C(C)(O)C3O)ccc(O)c12 (stereo not given) | nt | nt | 0 | nt | -22 | nt
COc1ccccc1Nc1nc(C)cc(C)n1 | 2 | 4 | -9 | -4 | -7 | nt
CC[n+]1c(/C=C2/C=C(C)CC(C)C2)sc2ccccc21 (stereo not given) | 32 | 48* | 1 | 39 | -2 | 26
O=C(N/N=C/C=C/c1ccc([N+](=O)[O-])cc1)C1COc2ccccc2O1 (stereo not given) | 35 | 51* | 14 | 19 | -8 | 37*
CC(=O)Nc1cccc(NC(=O)COc2ccccc2C)c1 | -1 | 20 | -2 | 0 | 13 | nt
Cc1cc(N)nc(=O)n1C1CC(O)C(CO)O1 (stereo not given) | nt | nt | 2 | nt | 35 | nt
CCCCn1c(-c2csc3ccccc23)n[nH]c1=S | 43 | 38 | -5 | 11 | 1 | nt
CCCCNc1cc(NC(C)=O)cc2cc(OC)c(OC)cc12 | 27 | 44* | 9 | 27 | 3 | 31
O=C(Nc1ccnn1C1CCN(Cc2c[nH]c3ccccc23)CC1)c1ccccc1 | 9 | 1 | 9 | 15 | 15 | nt
COc1ccc(N(CCN2C(=O)c3ccccc3C2=O)C(=O)c2cccc([N+](=O)[O-])c2)cc1 | 49 | 40 | -24 | 35 | -16 | 35*
Cc1c(Cl)cccc1NC(=S)N1CCCCCC1 | 29 | 44* | 11 | 24 | -13 | 16
COc1ccc(C(C)=O)cc1COc1cc(C)c(Cl)c(C)c1 | -1 | 2 | 5 | 0 | -16 | nt
O=C(N/N=C/c1ccc[nH]1)c1cc(-c2ccc(Cl)cc2)nc2ccccc12 | 37 | 56* | 5 | 35 | -7 | 51*
CCCCn1c(N)c(N(CC)C(=O)c2c(C)noc2C)c(=O)[nH]c1=O | 2 | 10 | 7 | 3 | 5 | nt
NC(=O)C1CCCN(C(=O)CN2C(=O)NC(c3ccccc3)(c3ccccc3)C2=O)C1 (stereo not given) | 18 | 6 | 1 | -1 | -8 | nt
CCCOc1ccc(C(=O)N2CCN(c3ccc(N)cc3Cl)CC2)cc1 | 42 | 48* | -6 | 33 | 21 | 35*
CC(C)c1nnc2c(N(C)S(=O)(=O)c3ccccc3)nc3ccccc3n12 | 30 | 43* | -6 | 8 | 3 | -28
CCn1c(=N)n(CC(=O)c2ccc(Br)s2)c2ccccc21 | 2 | 5 | -4 | -15 | 0 | nt
Cc1ccc2c(nc3s/c(=C/c4cccs4)c(=O)n32)c1C | nt | nt | 3 | nt | -3 | nt
